Screening data deposited in PubChem by Sanford-Burnham Center for Chemical Genomics.
CF NFkB inh: inhibitors of PAF-induced NF-kB signaling, primary screen, cell-based, GFP fluorescence, uHTS; inhibition, % at 5 µM; 360,000 tested, 0.86% active; KKLEB NF-kB-GFP reporter, GFP fluorescence overnight;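 active = at least 50% inhibition at 5 µM, scaled per plate between neutral and stimulator controls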;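 also: PAF is a Pseudomonas aeruginosa culture filtrate used as stimulus; plate controls were PAF-stimulated DMSO wells for no effect and unstimulated DMSO wells for full effect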
PPC-1+TRAIL kill: compounds killing PPC-1 cancer cells with TRAIL present, primary screen, TRAIL potentiator project, ATPLite luminescence, uHTS; PPC-1 cells + TRAIL, ATPLite viability luminescence; cell killing (% activity), % at 4 µM or 5 µM; 220,000 tested, 0.41% active;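 active = cell killing above 50% in the first pass at 4 µM, then a duplicate retest at 5 µM averaging 50% or more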;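 also: plate controls were cells with TRAIL plus DMSO for no effect and medium-only wells lacking cells for full effect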
hiPSC survival: enhancers of single-cell hiPSC survival, primary screen, ATPlite luminescence; survival enhancement, % at 20 µM; 100% = ROCK inhibitor wells, 0% = DMSO; 360,000 tested, 0.044% active; in the data active = survival enhancement above about 18%;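 also: cells exposed to compounds for 16 hours before the ATP read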
KKLEB tox: cytotoxicity in KKLEB CF airway cells, primary screen, cytotoxicity control for CF NF-kB inhibitor project, cell-based, uHTS, fluorescence assay plates | KKLEB CF airway cells viability, ATPlite luminescence, overnight; hits give low values; cells stimulated with P. aeruginosa culture filtrate | AID 602141, 2011 | 360,000 tested, 0.36% active | activity change (cytotoxicity), % at 5 µM;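 active = corrected activity change at or below -50% at 5 µM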
TRAIL sens C8: viability loss with TRAIL in NB7+C8 cells, primary screen, TRAIL sensitizer project, cell-based, ATPlite luminescence; inhibition (viability loss, TRAIL sensitization), % at 10 µM; 360,000 tested, 1% active;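 active = compounds causing at least 50% loss of cell viability in the single-dose screen, relative to plate controls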
HIF-2a block: HIF-2a reporter inhibitors, primary screen, luminescence, 786-0 RCC cells. 360,000 tested, 0.72% active. 786-0 RCC cells HIF-2a reporter, luciferase luminescence, overnight. AID 624352, 2012. inhibition, % at 18.8 µM;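 active = inhibition of the luminescence signal of 40% or more relative to plate controls, in a single-dose primary screen at 18.75 µM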
CF NFkB inh conf: inhibitors of PAF-induced NF-kB signaling, retest, confirmation, cell-based, GFP fluorescence, single concentration | KKLEB CF airway cells, overnight | shares compounds with CF NFkB inh | 1,300 tested, 64% active | inhibition, % at 5 µM; in the data active = inhibition above about 40%;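 also: stimulus PAF is a Pseudomonas aeruginosa filtrate and not platelet activating factor; plate controls were DMSO wells with stimulus for no effect and unstimulated DMSO wells for full effect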
* marks the source's active call; other numbers are inactive results. Sampled rows, rich in hits. Any-hit rate of the full collection: about 2.2%.

CN1CCN(c2ccc(NC(=O)COc3cccc4ccccc34)cc2)CC1 was read as CF NFkB inh 10.5, hiPSC survival 0.0, KKLEB tox -14.4, TRAIL sens C8 10.0 and HIF-2a block -44.9.
COc1ccc([C@H]2C[C@H](n3cc(COC(=O)c4ccccc4)nn3)[C@@H](O)CN2CC2CCCCC2)cc1 was read as CF NFkB inh 4.1, hiPSC survival 0.8, KKLEB tox -19.2, TRAIL sens C8 7.6 and HIF-2a block 11.9.
`CCOC(=O)c1ccc(NC(=O)Nc2nncs2)cc1` gave CF NFkB inh 66.3*, hiPSC survival -2.6, KKLEB tox -22.1, TRAIL sens C8 29.0, HIF-2a block -147.8 and CF NFkB inh conf 80.8*.
`Clc1ccccc1C1=Nn2c(nnc2-c2ccncc2)SC1` gave CF NFkB inh 77.9*, PPC-1+TRAIL kill -18.7, hiPSC survival 1.3, KKLEB tox -11.3, TRAIL sens C8 -4.1, HIF-2a block 1.6 and CF NFkB inh conf 93.7*.
`O=C(Nc1nc(-c2ccc(S(=O)(=O)N3CCOCC3)cc2)cs1)c1ccccc1` gave CF NFkB inh 5.4, PPC-1+TRAIL kill 0.0, hiPSC survival -2.9, KKLEB tox -1.0, TRAIL sens C8 28.2 and HIF-2a block -11.3.
`O=C(NCc1cccnc1)C(=O)N/N=C/c1ccccc1[N+](=O)[O-]` gave CF NFkB inh -17.1, PPC-1+TRAIL kill 14.1, hiPSC survival 0.1, KKLEB tox 4.7, TRAIL sens C8 -6.5 and HIF-2a block -9.8.
Screening COc1ccc(NC(=O)C2CCCN2C(=O)Nc2ccc(OC)cc2)cc1 (centres undefined) returned CF NFkB inh -2.6, hiPSC survival -0.4, KKLEB tox 1.1, TRAIL sens C8 6.8 and HIF-2a block 14.3.
`O=C(COC(=O)CNC(=O)c1ccccc1)Nc1nnc(-c2ccccc2)o1` gave CF NFkB inh -14.6, hiPSC survival 0.5, KKLEB tox 26.7, TRAIL sens C8 -5.7 and HIF-2a block -8.1.
Screening COc1cc(C(=O)N/N=C/c2coc3ccc(Cl)cc3c2=O)ccc1O returned CF NFkB inh 61.4*, hiPSC survival 0.1, KKLEB tox -14.8, TRAIL sens C8 -10.0, HIF-2a block 19.4 and CF NFkB inh conf 38.7.
For CCc1ccc(-c2csc(NC(=O)C3=COCCO3)n2)cc1 the results were CF NFkB inh -36.2, hiPSC survival -0.2, KKLEB tox 2.4, TRAIL sens C8 19.1 and HIF-2a block -314.0.
COc1ccc(-n2c(C)cc3cc(OC(C)=O)ccc32)cc1 was read as CF NFkB inh 57.2*, hiPSC survival -0.4, KKLEB tox -11.4, TRAIL sens C8 8.5, HIF-2a block -75.9 and CF NFkB inh conf 57.6*.
O=C(CCN1C(=O)/C(=C\c2ccccc2F)SC1=S)N1CCOCC1 was read as CF NFkB inh 31.1, hiPSC survival -1.8, KKLEB tox -13.6, TRAIL sens C8 22.4 and HIF-2a block -26.1.
`COC(=O)c1ccc2nc(-c3cccc(Br)c3)c(Cc3ccccc3)n2c1` gave hiPSC survival -0.9, TRAIL sens C8 12.7 and HIF-2a block -22.9.
`COc1cccc(-c2c(C(=O)N/N=C/c3sccc3C)nnn2-c2nonc2N)c1` gave CF NFkB inh 50.2*, hiPSC survival 0.3, KKLEB tox -9.5, TRAIL sens C8 19.6, HIF-2a block 20.1 and CF NFkB inh conf 34.8.
For c1nc(N2CCOCC2)c2c3c(sc2n1)CCCC3 the results were CF NFkB inh 55.0*, PPC-1+TRAIL kill 14.0, hiPSC survival -2.3, KKLEB tox -23.2, TRAIL sens C8 11.5, HIF-2a block 24.1 and CF NFkB inh conf 70.4*.
